Experimental data taken from PubChem BioAssay (NCI).
The panel holds about 79,000 compounds, 15% with a hit somewhere; the sample as a whole holds those more often. Values without a mark were called inactive. Active and inactive are the calls of the source. No stated cut-off is given here; in the data, active means growth inhibition above about 70%; inactive means the rest.

What was measured:
[1] = NCI Yeast Anticancer Drug Screen. Data for the rad50 strain (AID 155);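 further: 0% = growth of vehicle-only cultures of the same strain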; conditions: S. cerevisiae rad50 strain growth inhibition, hits give high values
In short: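 Relative growth inhibition (compound vs vehicle) was measured in yeast with a defined repair-gene alteration.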

[2] = NCI Yeast Anticancer Drug Screen. Data for the mec2-1 strain (AID 157); conditions: S. cerevisiae mec2-1 strain, hits give high values
In short: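 Vehicle-treated cultures served as reference for growth inhibition of compound-exposed mec2-1 yeast.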

[3] = NCI Yeast Anticancer Drug Screen. Data for the sgs1 mgt1 strain (AID 161);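 further: 0% = growth of cultures given vehicle only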; conditions: S. cerevisiae sgs1 mgt1 strain, hits give high values
In short: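 Mutant yeast exposed to compound; growth scored against vehicle-only wells.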

[4] = NCI Yeast Anticancer Drug Screen. Data for the cln2 rad14 strain (AID 165);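 further: 0% = growth equal to vehicle treated cultures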; conditions: S. cerevisiae cln2 rad14 strain, hits give high values
In short: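 Each compound was tested on cln2 rad14 yeast. Inhibition of growth was calculated against vehicle-exposed controls.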

[5] = NCI Yeast Anticancer Drug Screen. Data for the bub3 strain (AID 167); conditions: S. cerevisiae bub3 mutant strain, hits give high values
In short: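 Screening used yeast with an engineered genetic alteration affecting cell cycle control. Compound-exposed cultures were compared with vehicle cultures, and reduced growth was taken as inhibition.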

[6] = NCI Yeast Anticancer Drug Screen. Data for the mlh1 rad18 strain (AID 175); conditions: S. cerevisiae mlh1 rad18 strain growth inhibition, hits give high values
In short: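 Vehicle-treated cultures served as the reference for growth inhibition in a yeast strain carrying DNA damage repair alterations exposed to each compound.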

[7] = at 5.0 µM (retest, dose inferred, filed as 0.5)
[8] = at 50.0 µM (retest, dose inferred, filed as 5.0)

SMILES	growth inhibition [1, 7]	growth inhibition [1, 8]	growth inhibition ([1]; at 50.0 µM)	growth inhibition [2, 7]	growth inhibition [2, 8]	growth inhibition ([2]; at 50.0 µM)	growth inhibition [3, 7]	growth inhibition [3, 8]	growth inhibition ([3]; at 50.0 µM)	growth inhibition [4, 7]	growth inhibition [4, 8]	growth inhibition ([4]; at 50.0 µM)	growth inhibition [5, 7]	growth inhibition [5, 8]	growth inhibition ([5]; at 50.0 µM)	growth inhibition [6, 7]	growth inhibition [6, 8]	growth inhibition ([6]; at 50.0 µM)
CCOc1ccccc1-c1nc2c(s1)C(=O)c1ccccc1C2=O	87% (active)	98% (active)	90% (active)	100% (active)	99% (active)	91.4% (active)	85% (active)	98% (active)	92% (active)	52%	98% (active)	89.9% (active)	98% (active)	98% (active)	92.3% (active)	94% (active)	98% (active)	91.8% (active)
O=C(/C=C\c1cc(Br)ccc1O)/C=C/c1cc(Br)ccc1O	58%	90% (active)	76.8% (active)	95% (active)	91% (active)	75.8% (active)	80% (active)	91% (active)	73.3% (active)	36%	88% (active)	36.4%	95% (active)	91% (active)	89% (active)	48%	86% (active)	75% (active)
c1ccc(CN2CCc3[nH]c4ccccc4c3C2)cc1	-1%	-3%	-1.9%	-1%	-2%	17.1%	-4%	-1%	7.8%	-1%	-7%	33.5%	1%	6%	-2.45%	-3%	-1%	18%
CC[N+]1(C)CCC(O)(/C=C/c2ccccc2)C(C(=O)/C=C/c2ccccc2)C1 (configuration not stated)	7%	98% (active)	99.3% (active)	11%	99% (active)	99.7% (active)	12%	54%	99.2% (active)	8%	98% (active)	83% (active)	7%	99% (active)	99.3% (active)	11%	99% (active)	99.3% (active)
CC(=O)[O-].CC(=O)[O-].CC(=O)[O-].CC(=O)[O-].Cn1c(=O)c2[nH]cnc2n(C)c1=O.Cn1c(=O)c2[nH]cnc2n(C)c1=O.[Rh+2].[Rh+2]	3%	20%	43.3%	12%	23%	27.6%	12%	13%	-39.7%	9%	9%	-5.35%	11%	19%	-29.4%	48%	62%	23.1%
COCCCNC(=O)SC	0%	-2%	-9.65%	2%	-1%	-22.4%	3%	2%	-15.6%	-2%	0%	56.6%	0%	2%	-6.85%	0%	-2%	19.1%
Nc1c(F)cccc1F	-2%	8%	-16.3%	2%	0%	11.6%	-3%	1%	-5.95%	2%	-6%	20.4%	2%	7%	-1.15%	0%	3%	-8.3%
N=C(N)c1ccc(N=Nc2cc(/C=C/c3ccccc3)ccc2O)cc1	24%	98% (active)	97.7% (active)	2%	99% (active)	99% (active)	24%	98% (active)	98.5% (active)	3%	98% (active)	98.3% (active)	2%	98% (active)	98% (active)	7%	98% (active)	98.8% (active)
c1ccc(CSc2nnc3c4ccccc4c4ccccc4c3n2)cc1	-4%	5%	-22.6%	8%	-22%	-19.7%	5%	5%	-5.3%	-21%	-12%	29.4%	8%	13%	-9.25%	1%	3%	42%
Nc1ccc(S(=O)(=O)Nc2nc3ccccc3nc2N2CCCCCC2)cc1	30%	79% (active)	43.5%	30%	87% (active)	48.1%	36%	92% (active)	82.2% (active)	40%	92% (active)	82.5% (active)	44%	95% (active)	85.2% (active)	39%	90% (active)	85.6% (active)
CC(=O)ON=C1C=CC(=C(C#N)c2ccccc2)C=C1	44%	99% (active)	97.2% (active)	41%	100% (active)	99.1% (active)	46%	100% (active)	64.1%	88% (active)	100% (active)	98.2% (active)	72% (active)	100% (active)	66.3%	49%	99% (active)	99.5% (active)
O=C1Nc2ccccc2NC(=O)C(=C(c2ccccc2)c2ccccc2)C1=C(c1ccccc1)c1ccccc1	95% (active)	96% (active)	46.9%	94% (active)	97% (active)	97.8% (active)	96% (active)	98% (active)	53.1%	92% (active)	96% (active)	97.5% (active)	95% (active)	97% (active)	98% (active)	96% (active)	96% (active)	43.9%
Clc1ccccc1CN1COc2c(ccc3cccnc23)C1	9%	21%	69%	12%	16%	32.9%	7%	51%	55.5%	0%	44%	13.3%	7%	31%	26.1%	19%	72% (active)	41.6%
CN(C)c1ccc(C2C=C(c3ccccc3)Oc3ccccc32)cc1 (configuration not stated)	97% (active)	96% (active)	96.7% (active)	94% (active)	96% (active)	97% (active)	97% (active)	97% (active)	96.9% (active)	92% (active)	94% (active)	95.8% (active)	93% (active)	97% (active)	95.8% (active)	95% (active)	96% (active)	96.8% (active)
O=C1c2ccccc2C(O)(C#Cc2ccccc2)c2cnccc21 (configuration not stated)	-6%	96% (active)	97.8% (active)	-5%	97% (active)	98.5% (active)	-1%	97% (active)	98.2% (active)	-11%	96% (active)	97% (active)	-11%	97% (active)	98.2% (active)	-5%	96% (active)	97.8% (active)
CCCCCCC(=O)CC(SCCN)c1ccccc1Cl (configuration not stated)	9%	52%	99.2% (active)	-5%	56%	99.4% (active)	-12%	48%	99.2% (active)	12%	99% (active)	98.3% (active)	-5%	99% (active)	98.9% (active)	1%	55%	98.8% (active)
O=C(O)c1cc2cc3ccccc3cc2cc1O	-1%	32%	73.3% (active)	2%	34%	57.2%	3%	36%	81% (active)	-1%	14%	55.2%	0%	22%	51.2%	-1%	27%	64.7%
COc1ccc(CC2C(=O)NC(C)C(=O)N(C)C3Cc4ccc(cc4)Oc4cc(ccc4O)CC(C(=O)NC(C)C(=O)NC(C)C(=O)N2C)N(C)C3=O)cc1 (configuration not stated)	-6%	54%	61.1%	25%	64%	39.8%	25%	48%	66.5%	46%	72% (active)	70.5% (active)	16%	64%	59.6%	-1%	77% (active)	53.5%
CCc1ccc(-c2ccccc2)cc1	1%	1%	9.45%	-1%	6%	-2.95%	-1%	-2%	-3.9%	-7%	6%	76.9% (active)	9%	10%	9.05%	0%	4%	8.75%
